Active and inactive are the calls of the source. Unless noted, the rule behind the calls is not given here.
Assays:
[1] = compound effects on lung adenocarcinoma cell viability – A549, calcein-AM fluorescence, 48 h, basal, profiling panel (AID 1162); settings: higher = more signal; note: test concentration not given here
[2] = compound effects on differentiated 3T3-L1 adipocyte viability – cell-based, 3T3-L1 adipocytes, calcein-AM fluorescence, 48 h, basal, profiling panel (AID 1163); settings: 3T3-L1 adipocytes viability, higher = more signal; note: test concentration not given here
[3] = compound effects on hepatocellular carcinoma cell viability – HepG2, calcein-AM fluorescence, 48 h, basal, profiling panel (AID 1164); settings: higher = more signal; note: test concentration not given here
[4] = compound effects on multiple myeloma cell viability – MM1S, calcein-AM fluorescence, 48 h, basal, profiling panel (AID 1165); settings: higher = more signal;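 note: viability of MM1S multiple myeloma cells under basal unstimulated conditions; test concentration not given here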
[5] = calcein-AM signal in unstimulated myeloma cells – cell-based, calcein-AM fluorescence, 48 h, PK04 Diversity Set, profiling panel (AID 1166); settings: RPMI8226 myeloma viability, higher = more signal;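 note: cells grown under basal conditions without added stimulus; test concentration not given here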
[6] = JC-1 mitochondrial signal, unstimulated HepG2 cells – cell-based, JC-1 fluorescence, 24 h, 100 nL compound, profiling panel (AID 1167); settings: HepG2 mitochondrial potential, higher = more signal; note: test concentration not given here
[7] = JC-1 mitochondrial signal, unstimulated adipocytes – cell-based, JC-1 fluorescence, 3T3-L1 adipocytes, 24 h, 100 nL compound, profiling panel (AID 1168); settings: JC-1 mitochondrial fluorescence, higher = more signal, called active from +8 up or from −8 down; note: test concentration not given here
[8] = JC-1 mitochondrial signal, unstimulated myeloma cells – cell-based, JC-1 fluorescence, RPMI8226, 24 h, 100 nL compound, profiling panel (AID 1169); settings: JC-1 mitochondrial potential fluorescence, higher = more signal; note: test concentration not given here
[9] = JC-1 mitochondrial signal, unstimulated MM1S myeloma – cell-based, JC-1 fluorescence, 24 h, 100 nL compound, profiling panel (AID 1170); settings: MM1S mitochondrial potential, higher = more signal; note: test concentration not given here
[10] = resazurin metabolic signal in A549 cells – cell-based, resazurin fluorescence, 24 h, PK04 Diversity Set, profiling panel (AID 1171); settings: A549 viability, higher = more signal, called active from +8 up or from −8 down; note: test concentration not given here
[11] = resazurin metabolic signal in HepG2 cells – cell-based, resazurin fluorescence, 24 h, PK04 Diversity Set, profiling panel (AID 1172); settings: HepG2 viability, higher = more signal; note: test concentration not given here
[12] = budding yeast growth changes without added modifier – OD600, strain BY4716, 24 h, basal condition, primary screen (AID 1173); settings: S. cerevisiae BY4716 growth, OD600, 24 h; higher = more signal, called active from +8 up or from −8 down
[13] = viability profiling in MM1S myeloma cells – cell-based, resazurin fluorescence, basal, 24 h, PK04 Diversity Set, profiling panel (AID 1174); settings: higher = more signal, called active from +8 up or from −8 down; note: test concentration not given here
[14] = target: Dihydroorotate dehydrogenase (quinone), mitochondrial (Plasmodium falciparum (isolate 3D7)) (UniProt Q08210); assay: inhibition of P. falciparum DHODH – biochemical, C-terminal His tag, absorbance 600 nm, primary screen (AID 1175); settings: PfDHODH enzyme, DCIP absorbance 600 nm; higher = more signal, called active from +8 up or from −8 down;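 note: recombinant parasite enzyme with a five histidine tag at its C terminus; test concentration not given here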
[15] = inhibition of PAO1 biofilm formation – strain PAO1, LB-PBS medium, absorbance 600 nm, primary screen (AID 1176); note: test concentration not given here; settings: P. aeruginosa PAO1 growth/biofilm, A600, 12 h; higher = more signal
[16] = growth modulation of vineyard yeast isolate – strain RM11-1a, OD600, basal, 24 h, primary screen (AID 1177);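 note: cultures grown under basal conditions with no added stressor; test concentration not given here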; settings: S. cerevisiae RM11-1a growth, OD600, 24 h; higher = more signal, called active from +8 up or from −8 down
[17] = growth of efflux-deficient E. coli DRC39 – strain DRC39, OD650, 24 h, E. coli filamentation inducers, primary screen (AID 1178);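 note: growth measured as culture turbidity by optical density at 650 nm; test concentration not given here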; settings: E. coli DRC39 acrAB, higher = more signal, called active from +8 up or from −8 down
[18] = growth of efflux-deficient E. coli DRC39 – strain DRC39, OD650, 48 h, E. coli filamentation inducers, primary screen (AID 1179);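 note: screen aims at cell division blockers that make cells filament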; settings: E. coli DRC39 delta-acrAB growth, higher = more signal, called active from +8 up or from −8 down
[19] = viability profiling in RPMI8226 myeloma cells – cell-based, resazurin fluorescence, basal, 24 h, PK04 Diversity Set, profiling panel (AID 1180); settings: higher = more signal;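 note: RPMI8826 multiple myeloma cell line at 5000 cells per well; test concentration not given here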
[20] = target: E3 ubiquitin-protein ligase XIAP (Homo sapiens) (UniProt P98170); assay: small molecules binding XIAP protein – biophysical, small-molecule microarray, fluorescence 635 nm, primary screen (AID 1181); settings: higher = more signal;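 note: score merges 667 nm emission and signal to noise over triplicate slides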
Sequence of E3 ubiquitin-protein ligase XIAP (Homo sapiens) (P98170 whole entry, looked up): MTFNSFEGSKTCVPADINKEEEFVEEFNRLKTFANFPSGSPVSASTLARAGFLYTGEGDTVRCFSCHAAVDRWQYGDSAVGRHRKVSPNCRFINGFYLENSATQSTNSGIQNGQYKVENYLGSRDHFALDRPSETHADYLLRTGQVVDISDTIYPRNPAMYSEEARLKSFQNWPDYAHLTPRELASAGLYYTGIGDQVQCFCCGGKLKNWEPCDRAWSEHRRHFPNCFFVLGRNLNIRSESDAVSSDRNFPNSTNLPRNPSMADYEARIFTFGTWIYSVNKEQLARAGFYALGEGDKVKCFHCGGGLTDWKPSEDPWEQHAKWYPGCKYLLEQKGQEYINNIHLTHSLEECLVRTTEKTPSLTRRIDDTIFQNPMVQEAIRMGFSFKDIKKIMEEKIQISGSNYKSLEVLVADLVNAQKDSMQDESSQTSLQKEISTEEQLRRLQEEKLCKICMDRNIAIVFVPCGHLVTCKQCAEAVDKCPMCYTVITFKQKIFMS

Sequence of Dihydroorotate dehydrogenase (quinone), mitochondrial (Plasmodium falciparum (isolate 3D7)) (Q08210 whole entry, looked up): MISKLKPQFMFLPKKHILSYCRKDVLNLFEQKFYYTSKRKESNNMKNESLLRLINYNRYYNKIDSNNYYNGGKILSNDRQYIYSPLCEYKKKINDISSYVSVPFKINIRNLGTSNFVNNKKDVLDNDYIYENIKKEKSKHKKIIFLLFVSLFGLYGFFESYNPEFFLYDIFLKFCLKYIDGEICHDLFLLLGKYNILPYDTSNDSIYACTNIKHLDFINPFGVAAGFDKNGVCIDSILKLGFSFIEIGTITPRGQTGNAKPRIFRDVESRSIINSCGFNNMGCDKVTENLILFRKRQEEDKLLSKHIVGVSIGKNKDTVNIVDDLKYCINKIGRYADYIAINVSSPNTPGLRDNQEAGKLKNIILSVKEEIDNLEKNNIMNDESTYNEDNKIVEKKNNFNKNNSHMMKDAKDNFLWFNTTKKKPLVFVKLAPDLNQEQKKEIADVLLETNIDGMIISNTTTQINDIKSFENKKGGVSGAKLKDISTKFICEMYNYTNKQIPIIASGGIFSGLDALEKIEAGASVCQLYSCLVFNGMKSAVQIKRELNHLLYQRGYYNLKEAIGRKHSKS

SMILES	z-score [1]	z-score [2]	z-score [3]	z-score [4]	z-score [5]	z-score [6]	z-score [7]	z-score [8]	z-score [9]	z-score [10]	z-score [11]	z-score [12]	z-score [13]	composite z-score [14]	z-score [15]	z-score [16]	z-score [17]	z-score [18]	z-score [19]	composite z-score [20]
CN(C)C(=O)[C@@]1(CCC(=O)OC(C)(C)C)N=C(c2ccc(OCCCO)cc2)O[C@H]1c1ccccc1	-0.211	0.687	-0.517	0.301	-1.48	0.26	-0.58 (inactive)	-1	0.279	0.107 (inactive)	-0.299	-0.757 (inactive)	-0.441 (inactive)	-0.507 (inactive)	0.401 (inactive)	-0.346 (inactive)	0.541 (inactive)	-0.353 (inactive)	0.276	-0.168
O=C(CCN1CCOCC1)c1cccc(O)c1	0.867	0.75	-0.891	-3.16	-1.74	0.109	-0.163 (inactive)	-0.0964	-2.97	0.36 (inactive)	1.19	-0.804 (inactive)	-1.43 (inactive)	-1.44 (inactive)	-0.407 (inactive)	-1.07 (inactive)	0.251 (inactive)	0.737 (inactive)	-1.6	0.226
CC(C)C[C@@H]1NC(=O)[C@H]2C[C@@H](C(=O)NCCCCCNC(=O)CS)[C@@H](c3cccc(OCCO)c3)N2C1=O	0.546	-0.206	-0.158	-1.11	-0.768	-0.0747	-0.362 (inactive)	0.565	0.975	0.276 (inactive)	0.265	-0.45 (inactive)	-0.229 (inactive)	0.0225 (inactive)	0.326 (inactive)	-0.0734 (inactive)	0.346 (inactive)	-0.663 (inactive)	-0.492	0.379
O=C1O[C@@H](c2ccccc2)[C@@H](c2ccccc2)N2[C@@H](c3ccc(OCCO)cc3)[C@]3(C(=O)Nc4ccc(C#CC5=CCCCC5)cc43)[C@@H](C(=O)O)[C@H]12	1.09	0.771	-0.128	-3.21	-4.57	-4.12	-4.9 (inactive)	-0.946	-1.42	0.872 (inactive)	0.332	-0.734 (inactive)	-1.5 (inactive)	-13.5 (active)	2.07 (inactive)	1.44 (inactive)	0.448 (inactive)	0.0447 (inactive)	-1.43	0.104
COc1ccc(C#Cc2ccc3c(c2)[C@]2(C(=O)N3)[C@H](C(=O)NC[C@H](O)c3ccccc3)[C@H]3C(=O)O[C@H](c4ccccc4)[C@H](c4ccccc4)N3[C@@H]2c2ccccc2OCCO)cc1	-1.86	0.0393	-3.16	-3.35	-3.4	-2.27	2.97 (inactive)	-0.865	-1.7	-1.58 (inactive)	-1.62	1.32 (inactive)	-4.48 (inactive)	-0.0131 (inactive)	2.4 (inactive)	2.27 (inactive)	-0.444 (inactive)	-0.849 (inactive)	-5.2	0.0297
C=CCC(OC(C)=O)[C@@H]1[C@@H](N(Cc2cccc3ccccc23)C(=O)c2ccc(C)cc2)c2cc(OCCCO)ccc2N1C(=O)Cc1ccc(OC)cc1 (stereo not given in full)	1.77	1.14	1.97	0.621	0.943	1.77	0.696 (inactive)	0.594	-0.596	0.69 (inactive)	1.36	-2.29 (inactive)	0.641 (inactive)	-1.6 (inactive)	0.0186 (inactive)	-1.25 (inactive)	1.59 (inactive)	1.98 (inactive)	-0.203	-0.086
C=C(COC)C(=O)CC[C@H](OC(C)=O)c1cccc(OCCO)c1	-0.0614	1.55	-0.116	-2.94	-1.07	-0.331	0.715 (inactive)	1.18	0.471	-1.07 (inactive)	-1.32	-0.764 (inactive)	-0.854 (inactive)	-0.859 (inactive)	-0.73 (inactive)	-0.496 (inactive)	-1.03 (inactive)	-0.639 (inactive)	-1.27	0.0346
COc1ccc(CCNC(=O)[C@@]2(c3ccc([N+](=O)[O-])cc3)CC(=O)N(CC34CC5CC(CC(C5)C3)C4)[C@@H]2c2ccc(CO)cc2)cc1	-2.36	0.369	-1.88	-2.98	-4.23	1.23	-0.626 (inactive)	-0.857	-0.452	-2.29 (inactive)	-1.86	-0.125 (inactive)	-2.58 (inactive)	0.682 (inactive)	1.61 (inactive)	0.526 (inactive)	-0.226 (inactive)	-0.281 (inactive)	-2.81	0.0073
CCCCCN1CC=CC23O[C@@H]4/C=C\CCCOC(=O)C4[C@H]2C(=O)N(CCCCCCO)[C@@H]3C1=O (stereo not given in full)	1.26	2.1	1.54	1.37	1.97	0.482	-0.462 (inactive)	0.521	-1.09	0.4 (inactive)	0.239	-2.73 (inactive)	0.972 (inactive)	-2.25 (inactive)	1.45 (inactive)	-3.12 (inactive)	0.758 (inactive)	0.868 (inactive)	1.42	0.147

— PubChem BioAssay
